Our source for the outcome and AC50 values is PubChem BioAssay (EPA / NIEHS).

Molecules are shown by their SMILES. Records with an inconclusive call do not appear. Active and inactive are the calls of the source. How the source made its calls, unless noted: active means hit-call score of the fitted dose curve at least 0.9, where 1 is the maximum; inconclusive means response in the unintended direction; inactive means score below 0.9.

Assay [1] has as its target Estrogen receptor beta (Homo sapiens) (UniProt Q92731). The experiment in a line: OT_ER_ERbERb_0480: Odyssey Thera (OT) 8-hour HEK293T Protein-Complementation Assay for Estrogen Receptor-beta/-beta Homodimer (AID 2283357). The essentials: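 Readout: increase in mean fluorescence intensity (nucleus for agonists; nucleus plus cytoplasm for antagonists) relative to DMSO, from a reporter-fragment complementation of human ER-beta LBD homodimer in HEK293T cells dosed 8 hours.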

Assay [2] has the same target. The experiment in a line: OT_ER_ERbERb_1440: Odyssey Thera (OT) 24-hour HEK293T Protein-Complementation Assay for Estrogen Receptor-beta/-beta Homodimer (AID 2283380).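 Further: fluorescence gain from ER beta LBD homodimer complementation read by laser scanning cytometry; scored as signal increase over DMSO baseline for both agonists and antagonists.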 The essentials:
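HEK293T cells stably expressing human ER-beta LBD (aa 310-547) PCA homodimer pair, dosed 24 h; formaldehyde-fixed, Draq5-stained. Readout: increase in nuclear (agonist) or nuclear plus cytoplasmic (antagonist) fluorescence intensity versus DMSO, gain-of-signal fitting.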

The target in assay [3] is Retinoic acid receptor RXR-alpha (Homo sapiens) (UniProt P19793). The assay can be described thus: OT_NURR1_NURR1RXRa_0480: Odyssey Thera (OT) 8-hour HEK293T Protein Complementation Assay for Nurr1/retinoid X receptor (RXR) (AID 2283385). The essentials:
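8 h compound exposure, HEK293T; Nurr1/RXRα fragment complementation; fluorescence intensity; positive fitting direction vs DMSO baseline.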

The target is the same in assay [4]. The experiment in a line: OT_NURR1_NURR1RXRa_1440: Odyssey Thera (OT) 24-hour HEK293T Protein Complementation Assay for Nurr1/retinoid X receptor (RXR) (AID 2283386). Put shortly: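 Interaction of Nurr1 with RXRα brings fused reporter fragments together in human HEK293T cells, restoring a functional reporter. Fluorescence intensity is measured 24 h after chemical treatment, and values are analysed in the positive direction against DMSO.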

Assay [5] concerns the target Peroxisome proliferator-activated receptor gamma (Homo sapiens) (UniProt P37231). The experiment in a line: OT_PPARg_PPARgSRC1_1440: Odyssey Thera (OT) 24-hour Protein-Complementation Assay for Peroxisome Proliferator-activated Receptor Gamma/ SRC-1 Co-activator (AID 2283388). The essentials: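 HEK293T transiently transfected with PPARg/SRC-1 split-Venus YFP fusions 48 h before dosing, then treated 24 h at 37C. Fixed cells imaged; nuclear/cytoplasmic 488 nm fluorescence ratio, gain of signal versus DMSO.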

Assay [6] in a line: ACEA_AR_agonist_AUC_viability: ACEA Biosciences xCELLigence Real-Time Cell Analysis on Androgen Receptor Agonism for Viability (AID 2283775). The essentials: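 Real-time impedance tracking of 22Rv1 growth, readings every 5 min for 5 h then hourly; area-under-curve viability endpoint at 80 hours, relative to DMSO. Compounds at eight concentrations, 1:4 steps, top 100 uM, n = 2.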

A short description of assay [7]: ACEA_AR_antagonist_AUC_viability: ACEA Biosciences xCELLigence Real-Time Cell Analysis on Androgen Receptor Antagonism for Viability (AID 2283776).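 Further: 22Rv1 human prostate cancer cells growing on impedance electrode plates; hits lower the growth signal relative to DMSO meaning cytotoxicity.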 The essentials: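 Real-time electrical impedance tracks 22Rv1 proliferation after continuous compound exposure (top 100 uM final, 1:4 steps, 8 concentrations). The 80 h area-under-curve serves as the cytotoxicity readout relative to DMSO.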

Assay [8] is described as follows: CCTE_Harrill_HTTr_Apoptosis_MCF7: CCTE's 6-hour Apoptosis Assessment for the High-Throughput Transcriptomics (HTTr) Platform, in MCF-7 cells cultured in DMEM + 10% fetal bovine serum, Harrill Lab (AID 2284011; active means hit-call score of the fitted dose curve at least 0.9, where 1 is the maximum; inactive means score below 0.9). The essentials:
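MCF-7 cells in DMEM + 10% FBS exposed 6 h to chemicals over an eight-point dilution series. Caspase-3/7 activation imaged by high-content CellEvent Green staining; fitted bidirectionally versus DMSO.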

Assay [9] is described as follows: CCTE_Harrill_HTTr_CellCount_MCF7: CCTE's Cell Proliferation Assessment for the High-Throughput Transcriptomics (HTTr) Platform, Harrill Lab (AID 2284012).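 Further: cells exposed to compound for six hours; intended direction is loss of nuclei count meaning fewer cells.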 The essentials: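 Chemicals in eight-point dilution series are added to MCF-7 cells for six hours, nuclei are stained with Hoechst and imaged, and per-well nuclei counts are fitted in both directions relative to DMSO controls.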

The nature of assay [10]: ATG_ERE_CIS: Attagene CIS-FACTORIAL HepG2 Assay for Estrogen Response Element (ERE) (AID 2282940; active means hit-call score of the fitted dose curve at least 0.9, where 1 is the maximum; inactive means score below 0.9). The conditions noted are these: HepG2 ERE cis-reporter, Attagene RNA transcript; actives raise or lower the signal. The essentials:
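Cells used were human hepatoma HepG2, transfected with multiple reporter transcription units under cis-regulatory promoters. Reporter mRNA, read 24 h post-dosing via fluorescent RT-PCR products on capillary electrophoresis, was fitted bidirectionally relative to DMSO.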

The target in assay [11] is Bile acid receptor (Homo sapiens) (UniProt Q96RI1). The assay can be described thus: ATG_FXR_TRANS: Attagene TRANS-FACTORIAL HepG2 Assay for Farnesoid X Receptor (FXR) (AID 2282979).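 Further: hits raise reporter mRNA above DMSO so AC50 marks FXR activation.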 The conditions noted are these: HepG2 Attagene TRANS FXR-GAL4 reporter transcription. Put shortly: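 HepG2 cells were transiently transfected with GAL4-UAS reporters driven by chimeric NR-Gal4 proteins and dosed for 24 h. Reporter mRNA was quantified by RT-PCR, fluorescent labelling, HpaI digestion and capillary electrophoresis, with gain of signal scored versus DMSO.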

For assay [12], the target named is human Thyroid Receptor alpha (THRa1), THRA (gene 7067) (UniProt P10827). The assay can be described thus: ATG_THRa1_TRANS: Attagene TRANS-FACTORIAL HepG2 Assay for human Thyroid Receptor alpha (THRa1) (AID 2283014). The essentials:
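HepG2 cells transiently transfected with chimeric NR-Gal4 and GAL4-UAS reporter units, dosed 24 h. Reporter mRNA quantified by RT-PCR, fluorescent labeling, HpaI digestion and capillary electrophoresis; gain-of-signal fit versus DMSO.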

Assay [13] deals with Steroid hormone receptor ERR1 (Homo sapiens) (UniProt P11474). The assay can be described thus: ATG_ERRa_TRANS: Attagene TRANS-FACTORIAL HepG2 Assay for human Estrogen-Related Receptor alpha (ERRa) (AID 2282971). The conditions noted are these: HepG2 Attagene TRANS reporter, ERRa transactivation. Put shortly:
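HepG2 cells transiently transfected with GAL4-UAS reporter units and chimeric NR-Gal4 constructs; after 24 hour compound incubation, reporter mRNA quantified by RT-PCR, fluorescent labelling and capillary electrophoresis, gain of signal versus DMSO.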

For assay [14], the target named is Estrogen-related receptor gamma (Homo sapiens) (UniProt P62508). The experiment in a line: ATG_ERRg_TRANS: Attagene TRANS-FACTORIAL HepG2 Assay for human Estrogen-Related Receptor gamma (ERRg) (AID 2282977).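 Further: hits increase reporter signal over DMSO so potencies reflect activators.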 As to conditions: HepG2 Attagene TRANS reporter, ERRg transactivation. Put shortly: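 Transfect HepG2 with multiple GAL4-UAS reporter transcription units; dose chemicals 24 h; isolate RNA, reverse-transcribe with oligo(dT), PCR-amplify, label with 6-FAM, digest with HpaI; size fragments by capillary electrophoresis. DMSO serves as negative control.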

Assay [15] addresses Estrogen receptor (Homo sapiens) (UniProt P03372). The assay can be described thus: ATG_ERa_TRANS: Attagene TRANS-FACTORIAL HepG2 Assay for human Estrogen Receptor alpha (ERa) (AID 2282970). As to conditions: HepG2 Attagene TRANS ERa GAL4 reporter, mRNA. Put shortly:
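HepG2 cells transiently transfected with multiplexed GAL4-UAS reporter units read out chimeric NR-Gal4 activity. After 24 h compound exposure, reporter mRNA was quantified by RT-PCR, 6-FAM labeling, HpaI digestion and capillary electrophoresis, relative to DMSO.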

A short description of assay [16]: BSK_3C_uPAR: BioMAP Diversity Plus: 3C Assay for Urokinase-type plasminogen activator receptor (uPAR) Biomarker Activity (AID 2282998; active means hit-call score of the fitted dose curve at least 0.9, where 1 is the maximum; inactive means score below 0.9). The conditions noted are these: BioMAP 3C HUVEC, uPAR biomarker ELISA; actives raise or lower the signal. The essentials:
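Dose primary human umbilical vein endothelial cells, incubate 24 h, measure cell-surface uPAR by ELISA, then fit the signal in both directions against the DMSO negative control.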

Assay [17] is described as follows: BSK_4H_Eotaxin3: BioMAP Diversity Plus: 4H Assay for Eotaxin 3 Biomarker Activity (AID 2283000; active means hit-call score of the fitted dose curve at least 0.9, where 1 is the maximum; inactive means score below 0.9). As to conditions: primary human endothelial cells (HUVEC); actives raise or lower the signal. Put shortly: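 Eotaxin-3 (CCL26) levels were measured by ELISA in HUVEC primary cultures 24 h post-dosing. Gain or loss of signal was fitted in both directions, with DMSO serving as baseline and negative control.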

Read-out in assay [18]: Intercellular Adhesion Molecule 1 (ICAM1), ICAM1 (gene 3383)
The assay can be described thus: BSK_3C_ICAM1: BioMAP Diversity Plus: 3C Assay for Intercellular Adhesion Molecule 1 (ICAM1) Biomarker Activity (AID 2283003; active means hit-call score of the fitted dose curve at least 0.9, where 1 is the maximum; inactive means score below 0.9). As to conditions: primary human endothelial cells (HUVEC); actives raise or lower the signal. The essentials: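 ICAM-1 levels measured by ELISA after HUVEC cultures in the 3C system had been dosed for 24 h. Gain or loss of signal relative to DMSO was fitted in both directions.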

Read-out in assay [19]: Monocyte Chemoattractant Protein-1 (MCP1), CCL2 (gene 6347)
The experiment in a line: BSK_4H_MCP1: BioMAP Diversity Plus: 4H Assay for Monocyte Chemoattractant Protein-1 (MCP1) Biomarker Activity (AID 2283018; active means hit-call score of the fitted dose curve at least 0.9, where 1 is the maximum; inactive means score below 0.9). The conditions noted are these: primary human endothelial cells (HUVEC); actives raise or lower the signal. The essentials: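 ELISA read-out of MCP-1 from human vascular endothelial primary cells taken at 24 hours after compound exposure. Activity was fitted in both directions relative to DMSO, which served as negative control.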

Read-out in assay [20]: Thrombomodulin, THBD (gene 7056)
The experiment in a line: BSK_CASM3C_Thrombomodulin: BioMAP Diversity Plus: CASM3C Assay for Thrombomodulin Biomarker Activity (AID 2283051; active means hit-call score of the fitted dose curve at least 0.9, where 1 is the maximum; inactive means score below 0.9;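 further: thrombomodulin protein level measured by ELISA 24 h after dosing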). The conditions noted are these: primary human coronary artery smooth muscle cells; actives raise or lower the signal.

Estrogen receptor beta (Homo sapiens), sequence (Q92731 whole entry, looked up, the tested form may be a part): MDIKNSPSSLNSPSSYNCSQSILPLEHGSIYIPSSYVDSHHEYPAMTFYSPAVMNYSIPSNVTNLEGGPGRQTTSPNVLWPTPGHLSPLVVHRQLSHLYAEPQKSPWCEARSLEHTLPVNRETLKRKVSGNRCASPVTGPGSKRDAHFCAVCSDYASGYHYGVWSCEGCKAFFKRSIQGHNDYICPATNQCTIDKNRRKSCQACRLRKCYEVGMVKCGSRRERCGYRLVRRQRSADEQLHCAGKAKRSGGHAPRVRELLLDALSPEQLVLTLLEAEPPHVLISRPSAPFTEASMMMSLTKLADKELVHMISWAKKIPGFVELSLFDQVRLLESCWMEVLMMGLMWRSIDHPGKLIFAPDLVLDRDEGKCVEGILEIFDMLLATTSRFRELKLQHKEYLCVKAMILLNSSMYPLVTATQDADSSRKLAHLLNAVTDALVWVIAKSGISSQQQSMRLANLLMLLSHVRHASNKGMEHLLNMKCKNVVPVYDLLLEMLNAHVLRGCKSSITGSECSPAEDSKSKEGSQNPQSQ
Estrogen receptor (Homo sapiens), sequence (P03372 whole entry, looked up, the tested form may be a part): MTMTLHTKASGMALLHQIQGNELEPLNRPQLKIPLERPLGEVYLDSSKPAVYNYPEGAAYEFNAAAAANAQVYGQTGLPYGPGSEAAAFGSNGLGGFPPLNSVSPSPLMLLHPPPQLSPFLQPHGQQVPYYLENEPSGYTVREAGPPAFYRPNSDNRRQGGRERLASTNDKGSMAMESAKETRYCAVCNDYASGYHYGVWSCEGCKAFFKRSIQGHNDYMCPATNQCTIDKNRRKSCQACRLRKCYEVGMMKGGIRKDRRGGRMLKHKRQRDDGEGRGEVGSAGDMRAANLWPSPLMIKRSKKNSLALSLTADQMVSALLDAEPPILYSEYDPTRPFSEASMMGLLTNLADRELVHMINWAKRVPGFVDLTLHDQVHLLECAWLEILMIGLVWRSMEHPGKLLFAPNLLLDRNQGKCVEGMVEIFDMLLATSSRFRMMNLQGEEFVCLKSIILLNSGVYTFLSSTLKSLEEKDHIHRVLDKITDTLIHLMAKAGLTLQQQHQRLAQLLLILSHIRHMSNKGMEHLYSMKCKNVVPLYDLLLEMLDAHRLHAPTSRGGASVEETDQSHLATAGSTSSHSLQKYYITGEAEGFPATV
Peroxisome proliferator-activated receptor gamma (Homo sapiens), sequence (P37231 whole entry, looked up, the tested form may be a part): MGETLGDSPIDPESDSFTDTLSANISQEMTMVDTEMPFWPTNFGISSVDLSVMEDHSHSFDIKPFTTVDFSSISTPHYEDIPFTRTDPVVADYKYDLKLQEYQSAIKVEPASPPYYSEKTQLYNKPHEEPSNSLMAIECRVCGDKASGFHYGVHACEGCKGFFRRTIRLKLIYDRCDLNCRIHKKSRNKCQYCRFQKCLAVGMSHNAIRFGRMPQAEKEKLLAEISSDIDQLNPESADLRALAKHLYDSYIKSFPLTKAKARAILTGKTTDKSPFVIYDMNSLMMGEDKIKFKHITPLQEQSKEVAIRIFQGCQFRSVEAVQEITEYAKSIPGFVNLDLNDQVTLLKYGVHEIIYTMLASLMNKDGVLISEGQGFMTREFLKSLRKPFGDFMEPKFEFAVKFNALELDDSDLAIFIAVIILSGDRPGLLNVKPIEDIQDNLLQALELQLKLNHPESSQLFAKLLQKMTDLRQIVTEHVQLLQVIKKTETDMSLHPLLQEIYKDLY
human Thyroid Receptor alpha (THRa1), THRA (gene 7067), sequence (P10827 whole entry, looked up, the tested form may be a part): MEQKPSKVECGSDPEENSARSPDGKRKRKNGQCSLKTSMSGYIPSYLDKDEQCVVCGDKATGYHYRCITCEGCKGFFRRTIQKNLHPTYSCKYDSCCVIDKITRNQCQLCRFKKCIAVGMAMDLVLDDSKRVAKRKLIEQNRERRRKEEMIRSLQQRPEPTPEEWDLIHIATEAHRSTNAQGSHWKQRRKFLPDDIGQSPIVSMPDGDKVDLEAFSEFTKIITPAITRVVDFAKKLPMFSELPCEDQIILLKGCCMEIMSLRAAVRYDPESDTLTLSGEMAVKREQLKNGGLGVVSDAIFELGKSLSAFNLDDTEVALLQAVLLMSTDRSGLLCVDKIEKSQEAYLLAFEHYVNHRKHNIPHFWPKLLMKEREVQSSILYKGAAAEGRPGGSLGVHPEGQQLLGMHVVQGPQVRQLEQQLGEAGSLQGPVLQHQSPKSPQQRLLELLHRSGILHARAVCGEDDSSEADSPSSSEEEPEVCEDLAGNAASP
Estrogen-related receptor gamma (Homo sapiens), sequence (P62508 whole entry, looked up, the tested form may be a part): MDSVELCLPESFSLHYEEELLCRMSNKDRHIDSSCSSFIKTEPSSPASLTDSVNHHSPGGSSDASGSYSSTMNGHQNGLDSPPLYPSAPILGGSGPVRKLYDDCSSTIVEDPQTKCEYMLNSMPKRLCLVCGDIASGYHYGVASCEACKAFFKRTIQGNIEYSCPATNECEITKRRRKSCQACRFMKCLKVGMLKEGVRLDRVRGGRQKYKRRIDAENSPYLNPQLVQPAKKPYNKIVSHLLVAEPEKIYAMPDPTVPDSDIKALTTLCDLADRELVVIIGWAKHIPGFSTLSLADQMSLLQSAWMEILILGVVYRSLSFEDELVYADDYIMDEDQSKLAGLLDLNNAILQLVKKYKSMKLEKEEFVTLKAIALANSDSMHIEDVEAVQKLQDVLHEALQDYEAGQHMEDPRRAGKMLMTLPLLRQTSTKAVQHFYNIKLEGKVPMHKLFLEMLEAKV
Retinoic acid receptor RXR-alpha (Homo sapiens), sequence (P19793 whole entry, looked up, the tested form may be a part): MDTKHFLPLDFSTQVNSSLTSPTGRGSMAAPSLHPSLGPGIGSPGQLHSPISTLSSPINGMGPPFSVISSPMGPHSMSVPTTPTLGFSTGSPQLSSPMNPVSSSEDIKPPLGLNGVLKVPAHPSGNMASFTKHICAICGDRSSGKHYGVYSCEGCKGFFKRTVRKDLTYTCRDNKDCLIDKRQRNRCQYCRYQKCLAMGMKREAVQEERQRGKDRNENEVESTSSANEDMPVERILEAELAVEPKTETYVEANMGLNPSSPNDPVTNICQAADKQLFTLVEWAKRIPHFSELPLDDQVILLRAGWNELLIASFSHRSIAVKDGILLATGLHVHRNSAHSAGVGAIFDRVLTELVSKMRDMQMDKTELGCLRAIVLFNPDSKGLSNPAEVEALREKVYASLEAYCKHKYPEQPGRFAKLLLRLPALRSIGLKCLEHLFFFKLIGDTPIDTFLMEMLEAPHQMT
Steroid hormone receptor ERR1 (Homo sapiens), sequence (P11474 whole entry, looked up, the tested form may be a part): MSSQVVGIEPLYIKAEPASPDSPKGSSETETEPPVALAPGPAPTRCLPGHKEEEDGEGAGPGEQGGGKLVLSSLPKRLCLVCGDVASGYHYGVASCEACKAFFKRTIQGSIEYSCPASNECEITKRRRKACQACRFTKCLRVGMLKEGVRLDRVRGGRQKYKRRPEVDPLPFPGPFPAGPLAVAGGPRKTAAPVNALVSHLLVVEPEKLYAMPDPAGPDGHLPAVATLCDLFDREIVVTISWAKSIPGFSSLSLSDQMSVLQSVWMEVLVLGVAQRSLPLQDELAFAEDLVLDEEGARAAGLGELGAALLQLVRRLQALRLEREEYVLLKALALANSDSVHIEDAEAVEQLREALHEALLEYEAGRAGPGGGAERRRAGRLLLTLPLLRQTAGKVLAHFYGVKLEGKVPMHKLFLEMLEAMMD
Bile acid receptor (Homo sapiens), sequence (Q96RI1 whole entry, looked up, the tested form may be a part): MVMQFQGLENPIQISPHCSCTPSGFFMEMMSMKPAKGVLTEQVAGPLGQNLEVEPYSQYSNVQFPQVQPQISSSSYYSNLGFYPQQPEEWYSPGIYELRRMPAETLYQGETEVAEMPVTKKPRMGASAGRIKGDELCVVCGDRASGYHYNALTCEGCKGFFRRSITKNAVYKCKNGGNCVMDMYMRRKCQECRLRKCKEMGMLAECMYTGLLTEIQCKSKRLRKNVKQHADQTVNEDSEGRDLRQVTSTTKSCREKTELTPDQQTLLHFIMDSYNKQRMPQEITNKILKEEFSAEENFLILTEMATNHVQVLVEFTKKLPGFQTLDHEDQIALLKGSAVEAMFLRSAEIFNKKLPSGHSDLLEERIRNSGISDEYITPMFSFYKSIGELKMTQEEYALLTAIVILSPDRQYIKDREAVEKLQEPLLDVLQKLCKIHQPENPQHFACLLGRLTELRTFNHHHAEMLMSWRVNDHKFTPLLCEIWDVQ

Regarding `CN(C)C(=O)C(c1ccccc1)c1ccccc1`, the outcome in assay [1], in assay [2], in [3], in [4], in assay [5] and in [6] was inactive. The call in assay [7], in assay [8] and in assay [9] was inactive.
As for `O=C(O)C(Br)Br`, the outcome in assay [10] and in assay [11] was inactive.
For `CC=Cc1ccc2c(c1)OCO2`, the compound was called inactive in assay [12].
Turning to `CC1CCC(=O)O1` (stereo not drawn), in assay [13], the call was inactive.
As for `O=C(CCN1CC1)OCC(CO)(COC(=O)CCN1CC1)COC(=O)CCN1CC1`, the call in [11] was inactive.
In the case of `COC(=O)COc1ccc(Cl)cc1Cl`, the result in assay [13], in [14] and in [12] was inactive.
What is called AC50 is the concentration giving half of the maximal activity seen. Take `COc1cc(OC)c(OC)cc1C=O`: the AC50 in assay [10] was 27.6 µM (active). The outcome in assay [15] and in [13] was inactive.
For the compound `O=C(NC(=O)c1c(F)cccc1F)Nc1ccc(Oc2ccc(C(F)(F)F)cc2Cl)cc1F`, the compound was called inactive in [11], in assay [1], in assay [2], in [5], in [6] and in [7]. Also, in assay [4], the AC50 was 31.3 µM (active).
Regarding `Cc1ccc(C)c2ccccc12`, the compound was called inactive in [1], in assay [2], in assay [3], in [5] and in assay [6].
Regarding `CN1C[C@H](C(=O)N[C@]2(C)O[C@@]3(O)[C@@H]4CCCN4C(=O)[C@H](Cc4ccccc4)N3C2=O)C=C2c3cccc4[nH]cc(c34)C[C@H]21`, the result in assay [10] and in assay [11] was inactive.
On to `C=CC(=O)OCCO`, for which the compound was called inactive in assay [1], in assay [2], in assay [6] and in assay [7].
`O=C=Nc1ccccc1`: the outcome in [13], in [14], in assay [2], in assay [4], in [5] and in assay [6] was inactive. Moreover, the compound was called inactive in [7], in assay [8] and in assay [9].
As to `BrCBr`, the outcome in assay [10], in [15] and in assay [12] was inactive.
Turning to `Cc1cc(C)c(C2=C(OC(=O)CC(C)(C)C)C3(CCCC3)OC2=O)c(C)c1`, the call in [10], in assay [15], in assay [11], in assay [1], in assay [2] and in assay [3] was inactive. Besides, the result in [4], in assay [5], in assay [6] and in assay [7] was inactive.
In the case of `COC(C)(C)CCC[C@H](C)C/C=C/C(C)=C/C(=O)OC(C)C`, the outcome in [14] was inactive. In addition, the AC50 was 33.5 µM (active) in assay [16]; 29.4 µM (active) in assay [17]; 30.4 µM (active) in [18]; 29.8 µM (active) in assay [19]; 14.3 µM (active) in [20].
Take `CCCCNP(N)(N)=S`: the compound was classed as inactive in assay [10], in [15] and in [11].
With `CCC(C)(C)O`, the result in [10], in assay [8] and in assay [9] was inactive.
As to `CC(C)(C)C(=O)CCl`, the outcome in assay [10], in [15], in assay [13], in [14], in assay [16] and in assay [18] was inactive. For the same compound, the outcome in [19], in assay [20], in [8] and in [9] was inactive. Also, in assay [17], the AC50 was 20 µM (active).
